Screening results: PubChem BioAssay, National Center for Advancing Translational Sciences (NCATS)
Most compounds without a hit are left out; they make up all but 18% or so of the library.
TDP1 inh = qHTS Assay for Inhibitors of Tyrosyl-DNA Phosphodiesterase (TDP1); Tyrosyl-DNA phosphodiesterase 1 (Homo sapiens), Q9NUW8; recombinant TDP1, AlphaScreen DNA substrate cleavage; Potency, µM (doses to about 130 µM), inactives show at the top dose activity change, negative = inhibition, most hits filed as inhibitors; 0.28% of 350,000 active; AID 485290, 2010; note: potency is the fitted concentration of half-maximal effect; % is set by controls: 0 for no effect and ±100 for the full control effect; nearly all actives have a fitted effect of over 40% in size
Target sequence (Q9NUW8 whole entry, looked up): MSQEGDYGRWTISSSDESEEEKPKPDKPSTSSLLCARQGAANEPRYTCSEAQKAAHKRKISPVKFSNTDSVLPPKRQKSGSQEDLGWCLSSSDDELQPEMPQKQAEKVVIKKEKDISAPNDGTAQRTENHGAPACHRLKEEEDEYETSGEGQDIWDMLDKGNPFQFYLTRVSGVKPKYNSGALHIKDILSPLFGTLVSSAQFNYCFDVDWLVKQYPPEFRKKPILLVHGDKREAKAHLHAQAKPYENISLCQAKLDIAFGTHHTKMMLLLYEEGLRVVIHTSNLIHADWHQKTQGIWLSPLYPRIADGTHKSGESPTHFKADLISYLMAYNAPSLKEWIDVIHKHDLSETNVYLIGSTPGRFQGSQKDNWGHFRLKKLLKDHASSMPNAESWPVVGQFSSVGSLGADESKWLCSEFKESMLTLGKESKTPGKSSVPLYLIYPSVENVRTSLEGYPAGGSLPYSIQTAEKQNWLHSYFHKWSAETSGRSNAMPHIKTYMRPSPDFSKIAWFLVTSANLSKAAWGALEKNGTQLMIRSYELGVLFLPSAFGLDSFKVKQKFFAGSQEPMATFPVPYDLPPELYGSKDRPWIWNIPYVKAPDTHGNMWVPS
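Recombinant E. coli-expressed Tdp1 (1 nM) preincubated with compound 15 min at RT, then 5'-biotin/3'-phosphotyrosine-FITC DNA substrate (15 nM) added for 5 min. AlphaScreen beads (10 ug/ml) added, 10 min RT; tyrosine-FITC cleavage read as signal loss.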
IL1B secr inh = qHTS for Inhibitors of Inflammasome Signaling: IL-1-beta AlphaLISA Primary Screen; 4.7% of 360,000 active; AID 743279, 2014; THP-1 LPS/ATP IL-1B secretion, AlphaLISA, 16 h; active compounds read low; activity change, % at 57.5 µM; in the data active = activity change below about -50%; inconclusive = mostly about -30% to -49%; note: % is set by controls: 0 for no effect and ±100 for the full control effect
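THP-1 cells pretreated 1 hr with compounds (up to 57.5 uM final), then stimulated with LPS (250 ng/mL final) plus ATP (1.25 mM final); secreted IL-1B measured by AlphaLISA after 16 hr, decreased signal indicating inhibition.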
TGFb inhibitor = qHTS for Inhibitors of TGF-b; HepG2 CAGA-GFP TGF-b/SMAD3 reporter, GFP fluorescence, 18 h; TGF-beta stimulated, 500 pg/mL final; Potency, µM (top dose mostly 46.1 µM), for the others: top-dose activity, negative = inhibition, actives largely listed as inhibitors; 1.2% of 410,000 active; note: potency is the fitted concentration of half-maximal effect; % is set by controls: 0 for no effect and ±100 for the full control effect; nearly all actives have a fitted effect of over 65% in size
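Inhibition of TGF-beta-driven CAGA-GFP reporter expression in HEPG2 cells is measured by cellular GFP fluorescence after 18 h stimulation with 500 pg/mL recombinant TGF-beta in 1% FBS medium at 37 degrees C.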
TDP1 cell CPT = qHTS for Inhibitors of human tyrosyl-DNA phosphodiesterase 1 (TDP1): qHTS in cells in presence of CPT | 12% of 420,000 active | chicken DT40 Tdp1-/-;hTDP1 cells + 20 nM CPT, ATP luminescence, 48 h | Potency, µM (titrated, usually from 46.2 µM), for inactives: at the highest dose activity change, negative = growth inhibition, most hits filed as inhibitors; note: potency is the fitted concentration of half-maximal effect; % is set by controls: 0 for no effect and ±100 for the full control effect; nearly all actives have a fitted effect of over 55% in size
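Cell growth measured by CellTiter-Glo luminescence after a minimum 48 h, 37 C compound exposure with 20 nM CPT in Tdp1-knockout DT40 cells stably expressing hTDP1, seeded 400/well; qHTS titration format.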
TDP1 cell noCPT = qHTS for Inhibitors of human tyrosyl-DNA phosphodiesterase 1 (TDP1): qHTS in cells in absence of CPT. DT40 Tdp1-/- hTDP1 cells, no CPT, ATP luminescence, 48 h. Potency, µM (series often up to 46.2 µM), without a hit: top-dose activity change, negative = growth inhibition, most hits filed as inhibitors. 15% of 420,000 active. AID 686978, 2013; note: potency is the fitted concentration of half-maximal effect; % is set by controls: 0 for no effect and ±100 for the full control effect; nearly all actives have a fitted effect of over 55% in size
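Growth kinetics read by CellTiter-Glo luminescence after ≥48 hr at 37 °C. Cells: DT40 Tdp1-/- stably carrying human TDP1, 400 per well, compound exposure in the absence of CPT (DMSO vehicle).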
HepG2 tox = qHTS for Inhibitors of TGF-b: Cytotox Counterscreen; HepG2 CAGA-GFP viability, ATP luminescence, 18 h; Potency, µM (highest dose often 46.1 µM), for inactives: at the top dose activity change, negative = cytotoxicity, usual class: cytotoxic; 0.76% of 410,000 active; note: potency is the fitted concentration of half-maximal effect
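CellTiter-Glo luminescence gave cytotoxicity after 18 hours at 37 degrees C. The cells were HepG2 CAGA-GFP in 1% FBS DMEM, stimulated with 500 pg/mL TGF-beta after compound addition. %Activity was normalised to no-cell wells (complete cell-killing) and DMSO (no toxicity), and curves were fitted and classified.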
Active calls of the source: *; ? = inconclusive; / = no result given; [ ] = remark or other dose. Unless noted, calls come from the whole dose curve; as a rule, active = well fitted curve in the direction sought with a large enough effect; inconclusive = small, poorly fitted or top-dose-only effect, or another doubt; inactive = no such curve, though single readings can be large; an effect the other way counts as inactive or inconclusive.

SMILES | TDP1 inh | IL1B secr inh | TGFb inhibitor | TDP1 cell CPT | TDP1 cell noCPT | HepG2 tox
O=C(O)c1c(-c2ccccc2)oc2ccc(OCc3ccc(Cl)c(Cl)c3)cc12 | 6%[12.3 µM] | / | ? | ? | ? | -89%
Cc1ccc(-c2csc(NC(=O)C3CC(=O)N(Cc4ccco4)C3)n2)cc1 (configuration not stated) | 8% | -65* | ? | ? | ? | -16%
CCN1CCN(CC(O)COC(c2ccccc2)c2ccccc2C)CC1 (configuration not stated) | / | 2 | 6% | ? | -10% | 0%
O=C(Cc1ccc(Cl)c(Cl)c1)Nc1ccccc1N1CCCC1 | 7% | 14 | ? | 15µM* | ? | -7%
Cc1ccc(-c2csc3ncnc(Oc4ccc5c(C)cc(=O)oc5c4)c23)cc1 | 5% | 28 | ? | 18µM* | ? | -7%
Cc1cccc(NC(=S)N2CCC(NC(=O)C3CCCCC3)CC2)c1 | 2% | -3 | 30% | -3% | -12% | 21%
Cc1cc(C)c(NC(=O)c2sc3nc4c(cc3c2N)C(=O)CC(C)(C)C4)c(C)c1 | 8% | -23 | -25% | ? | 18µM* | -14%
Cc1ccc(NC(=O)Cn2c(=O)n(CCCCCC(=O)NCc3ccc(F)cc3)c(=O)c3sccc32)cc1C | 3% | / | ? | ? | 6.5µM* | -26%
O=[N+]([O-])c1cccc(-c2nnc3ccccn23)c1 | / | 0 | 13% | 6% | 4% | 11%
O=C(CSc1nc2ccccc2s1)Nc1ccc(Cl)c(S(=O)(=O)N2CCOCC2)c1 | 5% | 29 | -3% | 23µM* | ? | 0%
Cc1ccc(C(=O)OCC(=O)N2C(C)CCCC2C)cc1S(=O)(=O)N1CCOCC1 (configuration not stated) | / | 31 | -8% | 0% | ? | -15%
NS(=O)(=O)c1cccc(NC(=O)COC(=O)/C=C/c2nc3ccccc3s2)c1 | ? | 26 | -5% | -2% | -25% | 2%
COc1ccc(C(=O)Nc2ccc(S(=O)(=O)N(C)c3ccccc3)cc2)cc1 | / | -65* | ? | -25% | 16µM* | 14%
CCOc1ccc2nc(/N=C/c3c(C)[nH]n(-c4ccccc4)c3=O)sc2c1 | 3% | 0 | -13% | ? | ? | -40%
Clc1ccc(CNCCCSc2ncccn2)cc1 | / | -16 | -22% | -82% | ? | -25%
O=C(Nc1ccc2oc(-c3cc(Br)ccc3Cl)nc2c1)c1ccc2ccccc2c1 | / | / | -23% | 16µM* | 12µM* | -20%
COc1ccc(OC)c(CCNC(=O)c2cccc(NC3=NC4CS(=O)(=O)CC4S3)c2)c1 (configuration not stated) | / | -11 | -4% | -1% | 6% | -8%
Cc1ccc(/C=C2/SC(=S)N(CCC(=O)N3CCN(C)CC3)C2=O)cc1 | 4% | -26 | 9% | ? | 18µM* | -24%
c1ccc2c(c1)CC(N1CCCCC1)c1ccccc1N2 (configuration not stated) | 4% | -5 | -15% | -8% | -7% | -21%
CCOc1ccc(S(=O)(=O)Nc2ccccc2C(=O)Nc2ccccc2N2CCOCC2)cc1 | 3% | 4 | -21% | ? | ? | -31%
CN(C)c1ccccc1-c1cc(NC=O)c2ncc(-c3cccc(C(F)(F)F)c3)n2c1 | / | -74* | ? | ? | 23µM* | -88%
CCOC(=O)CC(=O)CSc1nc2sc(C)cc2c(=O)n1Cc1ccco1 | -7% | 12 | -7% | 16µM* | 23µM* | 2%
Cc1nc(-c2cccc(S(=O)(=O)N3CCC(C(=O)NCc4ccccc4Cl)CC3)c2)no1 | 6% | / | ? | 18µM* | -88% | -19%
COc1ccccc1NC(=O)Nc1nc(CC(=O)NC2CCCC2)cs1 | -3% | -8 | -15% | ? | 16µM* | -23%
Cc1ccc(-n2ncc3c(Nc4cccc(Cl)c4)ncnc32)c(C)c1 | 3% | / | ? | ? | ? | -62%
SMILES | TDP1 inh | IL1B secr inh | TGFb inhibitor | TDP1 cell CPT | TDP1 cell noCPT | HepG2 tox
Cc1cccc(C)c1NC(=O)C1(C)CN(S(C)(=O)=O)CC(=O)N1CC(F)(F)F (configuration not stated) | / | 24 | / | 7% | 6% | /
Cc1ccc(/C=C2/SC(=S)N(CCC(=O)N3CCOCC3)C2=O)cc1 | -2% | 0 | 6% | 12µM* | 16µM* | 15%
COc1ccc(Nc2ncnc3c2c(C)c(C)n3CCO)cc1 | / | -24 | 2% | -15% | 6% | 17%
COc1cccc(-c2cc(C(=O)NCCc3ccc(C)cc3)[nH]n2)c1 | 3% | / | ? | 4% | ? | -28%
C[C@@H]1C(c2ccc(F)cc2)=NN(c2ccccc2)[C@H]1C(=O)N1CCOC1=O | -5%[56.1 µM] | -15 | -7% | 13% | -8% | -8%
Cc1ccc(C(=O)NNC(=O)c2ccc3ccccc3c2O)cc1 | / | 18 | -1% | 24% | ? | -18%
COc1ccc(N/N=C(\C=N\O)C(=O)c2ccc(OC)cc2)cc1 | 9% | 17 | 0% | 2.6µM* | 2.9µM* | -17%
O=C(Nc1ccc2c(c1)CCCN2C(=O)c1cccs1)c1ccccc1Cl | 6% | / | 0% | ? | ? | -53%
O=[N+]([O-])c1ccc2nc(Cl)nc(-c3ccccc3)c2c1 | / | -5 | 5% | 12µM* | 7.3µM* | -33%
O=C1CCN(Cc2ccccc2)CCN1[C@H](CO)Cc1ccccc1 | / | 12 | 3% | -3% | -12% | -5%
Cc1ccc(NC(=S)N/N=C/c2ccc([N+](=O)[O-])s2)cc1 | 0% | -73* | ? | ? | ? | -71%
Cc1ccc(N2CCN(S(=O)(=O)c3nnc(NC(=O)c4cccc(F)c4)s3)CC2)cc1 | -1% | / | ? | 18µM* | 15µM* | -37%
CC(=O)Nc1ccc(C(=O)N2CCCCC2c2cc(C(=O)N3CCOCC3)no2)cc1 (configuration not stated) | / | -17 | 0% | -10% | -6% | -5%
CCOC(=O)C1CCCN(C2=NC(=O)/C(=C/c3ccc(N(C)C)cc3)S2)C1 (configuration not stated) | / | -83* | 12% | ? | ? | -24%
